Test results taken from PubChem BioAssay AID1159580 (chemical genetic matrix, 2015).
Values joined by “and” are separate entries in the source; they are usually repeats but may differ in a detail not shown here. Identical values can stand only once. Out of some 5,500 compounds screened, about 2,000 (36%) were called active. About 18% were inconclusive and are not listed. No stated cut-off is given here; in the data, active means normalized growth mostly below about 0.91 (no sharp cut-off); inconclusive means no clear call, values can overlap the other calls; inactive means mostly above about 0.92. The list shows a part of the results.

Assay: chemical genetic growth profiling, strain panel (AID 1159580);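 further: tested at 20 µM; growth read once vehicle control cultures reached saturation at 30 °C; 1 = growth at the plate median or of vehicle wells; lower values mean less growth of the strain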
Details: S. cerevisiae deletion strains, growth OD

Measured: normalized growth

CC[C@H]1OC(=O)[C@H](C)[C@@H](O[C@H]2C[C@@](C)(OC)[C@@H](O)[C@H](C)O2)[C@H](C)[C@@H](O[C@@H]2O[C@H](C)C[C@H](N(C)C)[C@H]2O)[C@](C)(O)C[C@@H](C)/C(=N/OCOCCOC)[C@H](C)[C@@H](O)[C@]1(C)O
inactive: locus YAL021C, strain ccr4, active compounds read low 1.03 | locus YAL026C, strain drs2, active compounds read low 1.02 | locus YAL030W, strain snc1, active compounds read low 0.998 | locus YBL061C, strain skt5, active compounds read low 1.01 | locus YBR009C, strain hhf1, active compounds read low 0.998 | locus YBR021W, strain FUR4, active compounds read low 1.02 | locus YBR023C, strain chs3, active compounds read low 1.01 | locus YBR171W, strain sec66, active compounds read low 1.03 | locus YBR229C, strain ROT2, active compounds read low 1.01 | locus YBR231C, strain swc5, active compounds read low 1.01 | locus YBR279W, strain paf1, active compounds read low 1 | locus YCL011C, strain gbp2, active compounds read low 1.01 | locus YCL016C, strain dcc1, active compounds read low 1 | locus YCL029C, strain bik1, active compounds read low 0.988 | locus YCL069W, strain vba3, active compounds read low 1.02 | locus YCR088W, strain abp1, active compounds read low 1.01 | locus YDL005C, strain med2, active compounds read low 1.01 | locus YDL035C, strain GPR1, active compounds read low 1.01 | locus YDL040C, strain nat1, active compounds read low 1.01 | locus YDL074C, strain BRE1, active compounds read low 0.975 | locus YDL101C, strain DUN1, active compounds read low 0.991 | locus YDL134C, strain PPH21, active compounds read low 1.01 | locus YDL185W, strain tfp1, active compounds read low 1 | locus YDL192W, strain arf1, active compounds read low 1.01 | locus YDR001C, strain nth1, active compounds read low 1.01 | locus YDR069C, strain doa4, active compounds read low 1.03 | locus YDR101C, strain arx1, active compounds read low 0.994 | locus YDR137W, strain rgp1, active compounds read low 0.969 | locus YDR159W, strain sac3, active compounds read low 0.996 | locus YDR162C, strain NBP2, active compounds read low 1.01 | locus YDR195W, strain ref2 0.994 | locus YDR297W, strain sur2, active compounds read low 1.02 | locus YDR318W, strain mcm21, active compounds read low 0.995 | locus YDR334W, strain swr1, active compounds read low 1.01 | locus YDR335W, strain msn5, active compounds read low 1.01 | locus YDR388W, active compounds read low 0.999 | locus YDR392W, strain spt3, active compounds read low 0.949 | locus YDR502C, strain sam2, active compounds read low 1.01 | locus YEL003W, strain gim4, active compounds read low 1.02 | locus YEL037C, strain rad23, active compounds read low 1.02 | locus YEL061C, strain CIN8 (second series), active compounds read low 1 | locus YEL061C, strain CIN8, active compounds read low 1 | locus YER015W, strain faa2, active compounds read low 1.01 | locus YER016W, strain bim1, active compounds read low 0.995 | locus YER110C, active compounds read low 1 | locus YER111C, strain swi4, active compounds read low 1.01 | locus YER155C, strain BEM2 (second series), active compounds read low 0.897 | locus YER155C, strain BEM2, active compounds read low 1 | locus YER167W, strain BCK2, active compounds read low 1 | locus YFR010W, strain ubp6, active compounds read low 1.02 | locus YGL078C, strain dbp3, active compounds read low 1 | locus YGL086W, strain mad1, active compounds read low 1 | locus YGL167C, strain pmr1, active compounds read low 1 | locus YGL173C, strain kem1, active compounds read low 1.02 | locus YGL227W, strain vid30, active compounds read low 1.03 | locus YGL240W, strain doc1, active compounds read low 1.02 | locus YGL248W, strain PDE1, active compounds read low 0.993 | locus YGL253W, strain hxk2, active compounds read low 1.01 | locus YGR135W, strain pre9, active compounds read low 1.04 | locus YGR229C, strain SMI1, active compounds read low 1.01 | locus YHR013C, strain ard1, active compounds read low 0.983 | locus YHR027C, strain rpn1, active compounds read low 0.999 | locus YHR030C, strain SLT2, active compounds read low 1.01 and 0.997 | locus YHR079C, strain IRE1 (second series), active compounds read low 0.98 | locus YHR079C, strain IRE1, active compounds read low 0.985 | locus YHR094C, strain hxt1, active compounds read low 0.987 | locus YHR129C, strain ARP1, active compounds read low 1.01 | locus YHR142W, strain chs7, active compounds read low 1.02 | locus YHR200W, strain rpn10, active compounds read low 1.01 | locus YIL066C, strain RNR3, active compounds read low 0.983 | locus YIL073C, strain SPO22, active compounds read low 1.07 | locus YIL125W, strain kgd1, active compounds read low 1 | locus YIR030C, strain dcg1, active compounds read low 0.997 | locus YJL092W, strain hpr5, active compounds read low 1.01 | locus YJL095W, strain BCK1 (second series), active compounds read low 1.01 | locus YJL095W, strain BCK1, active compounds read low 0.97 and 0.99 | locus YJL115W, strain asf1, active compounds read low 1.04 | locus YJL129C, strain trk1, active compounds read low 1.02 | locus YJL134W, strain LCB3, active compounds read low 1 | locus YJL154C, strain vps35, active compounds read low 1.01 | locus YJL164C, strain tpk1, active compounds read low 1.01 | locus YJL166W, strain qcr8, active compounds read low 1.01 | locus YJL168C, strain set2, active compounds read low 0.992 | locus YJL187C, strain SWE1 (second series), active compounds read low 0.97 | locus YJL187C, strain SWE1, active compounds read low 1.02 | locus YJR043C, strain POL32, active compounds read low 1.01 | locus YJR066W, strain TOR1, active compounds read low 0.977
